# Laboratory results from article PMC7862700, “An all-to-all approach to the identification of sequence-specific readers for epigenetic DNA modifications on cytosine”.
# Tests used:
# Assay in all cases: DAPPL (digital affinity profiling via proximity ligation, sequencing); 10 mM Tris-HCl pH 7.5, 50 mM NaCl, 1 mM DTT, 4% glycerol, room temperature, 30 min; GST-TFs on glutathione beads, 16-mer random dsDNA library, 0.1% formaldehyde crosslink after washing; high values mean tight binding
# Conditions in all cases: protein: recombinant; tags: N-terminal GST; dsDNA, one strand shown
# FLI1 = molecular target: T1, FLI1 (Homo sapiens, UniProt Q01543 1-452)
# T1 sequence: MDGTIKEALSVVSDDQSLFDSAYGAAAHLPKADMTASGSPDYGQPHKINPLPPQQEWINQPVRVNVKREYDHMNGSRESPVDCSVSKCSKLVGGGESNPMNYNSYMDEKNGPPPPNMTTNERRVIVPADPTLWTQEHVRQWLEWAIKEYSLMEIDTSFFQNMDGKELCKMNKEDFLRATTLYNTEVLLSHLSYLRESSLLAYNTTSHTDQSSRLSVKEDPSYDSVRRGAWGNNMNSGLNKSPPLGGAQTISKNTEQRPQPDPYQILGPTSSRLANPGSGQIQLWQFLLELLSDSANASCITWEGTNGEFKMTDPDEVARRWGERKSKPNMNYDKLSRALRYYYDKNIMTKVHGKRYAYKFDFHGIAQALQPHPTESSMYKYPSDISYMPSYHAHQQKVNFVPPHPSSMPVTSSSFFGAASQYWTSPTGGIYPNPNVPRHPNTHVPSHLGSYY
# Outline: (§1)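 Each value of binding signal is a hexamer's read frequency for a factor divided by the same hexamer's frequency in the tag-only sample. Barcoded, bead-captured GST fusions of human transcription factors made in yeast were pooled with that sample and incubated with 200 nmole of a random double-stranded 16-mer DNA library in Tris/NaCl/DTT/glycerol buffer at room temperature for 30 min. Washing, 0.1% formaldehyde crosslinking, proximity ligation, PCR and Illumina NextSeq500 sequencing followed.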
# ELK1 = molecular target: T2, ELK1 (Homo sapiens, UniProt P19419 1-428)
# T2 sequence: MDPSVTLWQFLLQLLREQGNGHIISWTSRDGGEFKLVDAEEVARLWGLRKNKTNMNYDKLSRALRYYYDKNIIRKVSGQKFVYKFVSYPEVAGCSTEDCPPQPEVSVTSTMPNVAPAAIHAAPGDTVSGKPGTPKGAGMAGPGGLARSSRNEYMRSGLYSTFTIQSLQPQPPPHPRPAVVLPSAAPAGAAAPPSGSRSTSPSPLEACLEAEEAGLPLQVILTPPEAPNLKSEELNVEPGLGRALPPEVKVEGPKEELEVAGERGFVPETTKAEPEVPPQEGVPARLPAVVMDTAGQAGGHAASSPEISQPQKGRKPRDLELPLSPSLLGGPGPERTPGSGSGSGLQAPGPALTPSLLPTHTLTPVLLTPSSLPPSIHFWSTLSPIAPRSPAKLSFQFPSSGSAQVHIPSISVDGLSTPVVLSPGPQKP
# Outline: as §1
# GABPA = molecular target: T3, GABPA (Homo sapiens, UniProt Q06546 1-454)
# T3 sequence: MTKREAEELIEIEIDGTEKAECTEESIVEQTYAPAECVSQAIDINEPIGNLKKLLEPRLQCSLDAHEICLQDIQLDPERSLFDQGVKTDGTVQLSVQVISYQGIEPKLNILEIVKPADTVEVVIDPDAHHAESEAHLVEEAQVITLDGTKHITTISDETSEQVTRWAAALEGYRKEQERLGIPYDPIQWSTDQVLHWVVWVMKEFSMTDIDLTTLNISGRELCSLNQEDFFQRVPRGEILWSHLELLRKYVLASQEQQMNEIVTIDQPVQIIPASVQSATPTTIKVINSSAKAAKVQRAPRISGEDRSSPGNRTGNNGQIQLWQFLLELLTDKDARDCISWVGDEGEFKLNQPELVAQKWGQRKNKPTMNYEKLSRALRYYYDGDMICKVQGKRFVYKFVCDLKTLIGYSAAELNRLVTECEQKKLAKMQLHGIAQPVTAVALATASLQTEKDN
# Outline: as §1
# ERG = molecular target: T4, ERG (Homo sapiens, UniProt P11308 1-479)
# T4 sequence: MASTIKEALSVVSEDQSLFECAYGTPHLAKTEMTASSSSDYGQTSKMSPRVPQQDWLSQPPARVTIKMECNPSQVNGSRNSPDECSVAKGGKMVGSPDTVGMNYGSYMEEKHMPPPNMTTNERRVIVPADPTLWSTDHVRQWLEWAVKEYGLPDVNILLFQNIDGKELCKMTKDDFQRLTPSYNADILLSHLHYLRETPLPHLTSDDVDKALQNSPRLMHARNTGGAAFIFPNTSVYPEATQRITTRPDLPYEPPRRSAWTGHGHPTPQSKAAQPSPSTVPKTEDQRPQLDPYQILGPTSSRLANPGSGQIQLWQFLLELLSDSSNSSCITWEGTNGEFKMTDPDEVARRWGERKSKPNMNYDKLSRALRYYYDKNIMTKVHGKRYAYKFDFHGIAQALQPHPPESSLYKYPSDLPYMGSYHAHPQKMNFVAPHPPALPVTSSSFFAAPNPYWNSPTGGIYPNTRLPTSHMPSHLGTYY
# Outline: as §1
# ELF1 = ELF1 (Homo sapiens, UniProt P32519 1-619)
# Sequence of ELF1 (P32519 whole entry): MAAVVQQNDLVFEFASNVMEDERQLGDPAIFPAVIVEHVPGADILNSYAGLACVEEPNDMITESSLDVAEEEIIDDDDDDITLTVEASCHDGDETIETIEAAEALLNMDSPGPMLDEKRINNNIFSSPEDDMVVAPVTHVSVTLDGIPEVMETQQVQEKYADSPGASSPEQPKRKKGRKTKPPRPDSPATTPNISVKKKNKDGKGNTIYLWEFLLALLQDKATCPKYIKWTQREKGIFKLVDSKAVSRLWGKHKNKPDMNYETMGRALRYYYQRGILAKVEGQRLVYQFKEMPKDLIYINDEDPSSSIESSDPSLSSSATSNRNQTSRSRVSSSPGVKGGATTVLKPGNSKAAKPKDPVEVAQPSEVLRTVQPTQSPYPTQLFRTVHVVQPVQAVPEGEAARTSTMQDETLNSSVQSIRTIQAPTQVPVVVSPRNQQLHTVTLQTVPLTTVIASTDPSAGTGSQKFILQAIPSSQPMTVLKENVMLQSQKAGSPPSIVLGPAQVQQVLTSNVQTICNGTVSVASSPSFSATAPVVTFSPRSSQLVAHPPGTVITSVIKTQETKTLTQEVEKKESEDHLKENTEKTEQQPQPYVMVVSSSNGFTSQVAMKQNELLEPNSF
# Outline: as §1
# EHF = molecular target: T5, EHF (Homo sapiens, UniProt Q9NZC4 1-300)
# T5 sequence: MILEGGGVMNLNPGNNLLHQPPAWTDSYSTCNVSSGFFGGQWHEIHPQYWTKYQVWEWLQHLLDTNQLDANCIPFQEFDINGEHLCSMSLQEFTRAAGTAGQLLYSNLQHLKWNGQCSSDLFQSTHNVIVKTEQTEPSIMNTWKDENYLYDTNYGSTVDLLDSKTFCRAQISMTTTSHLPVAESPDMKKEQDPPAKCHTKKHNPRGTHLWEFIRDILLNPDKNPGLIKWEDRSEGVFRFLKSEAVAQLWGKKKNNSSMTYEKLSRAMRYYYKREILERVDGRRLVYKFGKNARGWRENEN
# Outline: as §1
# SPI1 [1] = molecular target: SPI1 (Homo sapiens, UniProt P17947 1-270)
# Outline: as §1
# SPIB = SPIB (Homo sapiens, UniProt Q01892 1-262)
# Sequence of SPIB (Q01892 whole entry): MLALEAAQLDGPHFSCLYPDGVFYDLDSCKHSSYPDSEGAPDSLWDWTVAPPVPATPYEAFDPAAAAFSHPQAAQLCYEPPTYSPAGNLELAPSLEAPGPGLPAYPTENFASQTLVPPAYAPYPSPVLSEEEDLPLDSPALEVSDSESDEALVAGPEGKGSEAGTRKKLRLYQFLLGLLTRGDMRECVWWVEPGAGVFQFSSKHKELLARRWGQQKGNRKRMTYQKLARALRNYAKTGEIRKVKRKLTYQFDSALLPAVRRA
# Outline: as §1
# SPI1 [2] = molecular target: SPI1 (Homo sapiens, UniProt P17947 1-270); remark: listed apart in the source
# Outline: as §1
# ELK3 = molecular target: T6, ELK3 (Homo sapiens, UniProt P41970 1-407)
# T6 sequence: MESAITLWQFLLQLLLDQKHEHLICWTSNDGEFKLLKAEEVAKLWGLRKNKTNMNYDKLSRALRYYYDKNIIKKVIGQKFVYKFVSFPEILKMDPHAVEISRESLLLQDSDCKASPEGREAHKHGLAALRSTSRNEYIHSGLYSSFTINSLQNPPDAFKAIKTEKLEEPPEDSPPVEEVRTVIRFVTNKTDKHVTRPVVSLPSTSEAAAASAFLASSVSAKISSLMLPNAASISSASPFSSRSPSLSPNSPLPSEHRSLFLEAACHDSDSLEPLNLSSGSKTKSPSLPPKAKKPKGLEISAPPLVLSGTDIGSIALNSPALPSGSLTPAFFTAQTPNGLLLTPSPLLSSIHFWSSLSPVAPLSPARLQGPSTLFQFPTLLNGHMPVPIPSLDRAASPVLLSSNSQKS
# Outline: as §1
Sequence,binding signal (FLI1),binding signal (ELK1),binding signal (GABPA),binding signal (ERG),binding signal (ELF1),binding signal (EHF),binding signal (SPI1 [1]),binding signal (SPIB),binding signal (SPI1 [2]),binding signal (ELK3)
TGACGA,"1.06 fold enrichment (6-mer frequency, TF over GST control)","1.12 fold enrichment (6-mer frequency, TF over GST control)","1.21 fold enrichment (6-mer frequency, TF over GST control)","1.07 fold enrichment (6-mer frequency, TF over GST control)","1.14 fold enrichment (6-mer frequency, TF over GST control)","1.04 fold enrichment (6-mer frequency, TF over GST control)","1.03 fold enrichment (6-mer frequency, TF over GST control)","1.17 fold enrichment (6-mer frequency, TF over GST control)",–,–
CCGGGT,"1.2 fold enrichment (6-mer frequency, TF over GST control)","1.06 fold enrichment (6-mer frequency, TF over GST control)","1.01 fold enrichment (6-mer frequency, TF over GST control)","1.12 fold enrichment (6-mer frequency, TF over GST control)","1.13 fold enrichment (6-mer frequency, TF over GST control)","1.17 fold enrichment (6-mer frequency, TF over GST control)","1.01 fold enrichment (6-mer frequency, TF over GST control)","1.16 fold enrichment (6-mer frequency, TF over GST control)",–,–
CCGGAA,"5.18 fold enrichment (6-mer frequency, TF over GST control)","6.13 fold enrichment (6-mer frequency, TF over GST control)","4.9 fold enrichment (6-mer frequency, TF over GST control)","6.79 fold enrichment (6-mer frequency, TF over GST control)","5.12 fold enrichment (6-mer frequency, TF over GST control)","5.9 fold enrichment (6-mer frequency, TF over GST control)",–,"5.79 fold enrichment (6-mer frequency, TF over GST control)","5.33 fold enrichment (6-mer frequency, TF over GST control)","6.42 fold enrichment (6-mer frequency, TF over GST control)"
TTCCTC,"2.26 fold enrichment (6-mer frequency, TF over GST control)","2.09 fold enrichment (6-mer frequency, TF over GST control)","2.1 fold enrichment (6-mer frequency, TF over GST control)","2.21 fold enrichment (6-mer frequency, TF over GST control)","2.12 fold enrichment (6-mer frequency, TF over GST control)","2.32 fold enrichment (6-mer frequency, TF over GST control)",–,"2.26 fold enrichment (6-mer frequency, TF over GST control)","4.31 fold enrichment (6-mer frequency, TF over GST control)","2.3 fold enrichment (6-mer frequency, TF over GST control)"
TCTGTG,"1.17 fold enrichment (6-mer frequency, TF over GST control)","1.14 fold enrichment (6-mer frequency, TF over GST control)","1.18 fold enrichment (6-mer frequency, TF over GST control)","1.07 fold enrichment (6-mer frequency, TF over GST control)","1.12 fold enrichment (6-mer frequency, TF over GST control)","1.13 fold enrichment (6-mer frequency, TF over GST control)","1.14 fold enrichment (6-mer frequency, TF over GST control)","1.14 fold enrichment (6-mer frequency, TF over GST control)",–,–
GCTTAG,"1.14 fold enrichment (6-mer frequency, TF over GST control)","1.06 fold enrichment (6-mer frequency, TF over GST control)","1.19 fold enrichment (6-mer frequency, TF over GST control)","1.18 fold enrichment (6-mer frequency, TF over GST control)","1.15 fold enrichment (6-mer frequency, TF over GST control)","1.11 fold enrichment (6-mer frequency, TF over GST control)","1.1 fold enrichment (6-mer frequency, TF over GST control)","1.09 fold enrichment (6-mer frequency, TF over GST control)",–,–
TGTGCA,"1 fold enrichment (6-mer frequency, TF over GST control)","1.09 fold enrichment (6-mer frequency, TF over GST control)","1.08 fold enrichment (6-mer frequency, TF over GST control)","1.16 fold enrichment (6-mer frequency, TF over GST control)","1.08 fold enrichment (6-mer frequency, TF over GST control)","1.14 fold enrichment (6-mer frequency, TF over GST control)","1.08 fold enrichment (6-mer frequency, TF over GST control)","1.18 fold enrichment (6-mer frequency, TF over GST control)",–,–
